# Measurements from PubChem BioAssay (NCATS).
# Records with an inconclusive call do not appear. Unmarked numbers belong to inactive results. The source made the active and inactive calls. Calls come from the whole dose curve; as a rule, active = well fitted inhibition curve with a large enough effect; inconclusive = small, poorly fitted or top-dose-only effect; inactive = flat fitted curve, though single readings scatter.
# Target: Aldehyde dehydrogenase, mitochondrial (Homo sapiens) (UniProt P05091)
# Assay: qHTS for Inhibitors of the Aldehyde Dehydrogenase Family (ALDH2) Primary screen (AID 2061308);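 note: plate controls were vehicle for no effect and reference inhibitor for full effect; nearly all actives have a fitted effect of over 55% in size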
# Conditions: ALDH2 enzyme inhibition qHTS, 1536-well; series mostly up to 56 µM; activity change, negative = inhibition: at the top concentration
SMILES,"activity change, negative = inhibition",Potency
Nc1nc(Nc2ccc(S(N)(=O)=O)cc2)n(C(=S)Nc2c(F)cccc2F)n1,-12.6%,
CC(=O)OC/C=C(\C)C(CC1C(C)=C(OC(C)=O)C(=O)C2C(C)(C)C(O)CCC12C)OC(C)=O (stereo not drawn),-18.1% [at 28 µM],
CCC(C)C(=O)OC[C@H]1O[C@H](O[C@H]2O[C@H](CO)[C@@H](O)[C@H](O)[C@H]2O)[C@H](O)[C@@H](O)[C@@H]1O (stereo partly drawn),20.7% [at 28 µM],
C=C1CC23CCC4[C@@](C)(CCC[C@@]4(C)C(=O)O)C2CCC1C3 (stereo partly drawn),9.44%,
O=C(O)/C=C/c1ccc(-c2ccc(O)c(C34CC5CC(CC(C5)C3)C4)c2)cc1,4.1%,
COc1ccc(C(O)C(C)OC2OC(CO)C(O)C(O)C2O)cc1 (stereo not drawn),2.92%,
CCC(C)(O)C(O)C(=O)OCc1ccc(O[C@@H]2O[C@H](CO)[C@@H](O)[C@H](O)[C@H]2O)c(OC)c1 (stereo partly drawn),8.37% [at 28 µM],
CC(C)c1cc(-c2ccc(F)c3ccccc23)nc(N)n1,4.78%,
OC[C@H]1O[C@@H](OC(CCCCc2ccc(O)cc2)CCc2ccc(O)cc2)[C@H](O[C@@H]2OC[C@](O)(CO)[C@H]2O)[C@@H](O)[C@@H]1O (stereo partly drawn),0.0955% [at 16.9 µM],
Cc1cc(O)cc(O[C@@H]2O[C@H](CO)[C@@H](O)[C@H](O)[C@H]2O)c1,12.1%,
CC(=O)O[C@@H]1[C@@H](O)[C@H](C)O[C@@H](O[C@H]2[C@@H]3C=CO[C@@H](O[C@@H]4O[C@H](CO)[C@@H](O)[C@H](O)[C@H]4OC(C)=O)[C@@H]3[C@@]3(CO)O[C@@H]23)[C@@H]1OC(=O)/C=C/c1ccc(O)cc1,12.2% [at 16.9 µM],
CC(=O)OC[C@@]12[C@H](O)C[C@]3(C)C(=CCC4[C@@]5(C)CC[C@H](O[C@@H]6O[C@H](C(=O)O)[C@@H](O[C@@H]7O[C@H](CO)[C@@H](O)[C@H](O)[C@H]7O)[C@H](O)[C@H]6O[C@@H]6O[C@H](CO)[C@@H](O)[C@H](O)[C@H]6O)[C@](C)(CO)C5CC[C@]43C)[C@@H]1CC(C)(C)[C@@H](OC(C)=O)[C@@H]2O (stereo partly drawn),14.4% [at 16.9 µM],
Nc1nc(O)c(C2=C3C(=Nc4ccccc43)C(=O)NCC2)[nH]1,3.5%,
CC1=C2C(=O)O[C@@H](c3ccoc3)[C@]2(C)CCC1,,inactive
COC(=O)C1=CO[C@@H](O[C@@H]2O[C@H](CO)[C@@H](O)[C@H](O)[C@H]2O)[C@@H]2C(CO)=CC[C@]12O,-0.236% [at 28 µM],
C/C=C(\C)C(=O)O[C@H]1C=CC(=O)O[C@H]1/C=C/[C@H](O)[C@@H](C)O,-1.45%,
Fc1ccccc1-c1nc2ccn(Cc3ccc(-c4ccc(C(F)(F)F)cc4C(F)(F)F)nn3)cc-2n1,-1.54%,
C=CC(C)(O)CC/C=C(\C)C(=O)OC1C(O)C(CO)OC(OC(=O)C23CCC(C)(C)CC2C2=CCC4C5(C)CCC(OC6OC(COC7OCC(OC(C)=O)C(O)C7OC7OC(COC(C)=O)C(O)C(O)C7O)C(O)C(O)C6O)C(C)(C)C5CCC4(C)C2(C)C(O)C3O)C1OC1OCC(OC2OCC(O)C(OC3OCC(O)C(O)C3O)C2O)C(O)C1O (stereo not drawn),5.34% [at 11.2 µM],
CC(CO)C1CCC2(C)CC3C(CO)CC(O)C3C(C)(O)C/C=C/12 (stereo not drawn),-2.66%,
C=C1CCC2C(C)(C(=O)O)CCCC2(C)C1CCC(C)CC(=O)O (stereo not drawn),-16.7%,
CC(C)CN(C[C@@H](O)[C@H](Cc1ccccc1)NC(=O)O[C@@H]1CO[C@H]2OCC[C@H]21)S(=O)(=O)c1ccc(N)cc1,3.84%,
CC1=C2CC3OC3(C)CCC3OC3(C)CC2OC1=O (stereo not drawn),-0.747%,
CC(C)=CC[C@H]1O[C@]2(O)C([C@H]3CCC4[C@@]5(C)CC[C@H](O[C@@H]6O[C@H](CO)[C@H](O)[C@H](O[C@@H]7O[C@H](CO)[C@@H](O)[C@H](O)[C@H]7O)[C@H]6O[C@@H]6O[C@@H](C)[C@H](O)[C@@H](O)[C@H]6O)C(C)(C)C5CC[C@@]4(C)[C@]3(C)[C@H]2O)[C@@]1(C)O (stereo partly drawn),3.61% [at 16.9 µM],
CC(=O)OC1C(O)C(C)(O)C(/C=C/C(=O)O)C2(C)CCCC(C)(C)C12 (stereo not drawn),-8.8%,
C[C@@H]1C(=O)O[C@H]2[C@H](O)C34[C@H]5C[C@@H](C(C)(C)C)C36[C@@H](OC(=O)[C@@H]6O)O[C@@]4(C(=O)O5)[C@@]12O (stereo partly drawn),18.3% [at 28 µM],
CC1(C)CC2C(O)c3cocc3CC(C)(O)C2C1 (stereo not drawn),10.3%,
C/C(=C\CCC(C)CCO)C(=O)OC1(C)CCC2C(C(=O)O)=COC(OC3OC(CO)C(O)C(O)C3O)C21 (stereo not drawn),-0.926% [at 28 µM],
CC(C)[C@@H](C(=O)O)N1Cc2c(cc(O)c3c2O[C@]2(C3)[C@H](C)CCC3C(C)(C)[C@H](O)[C@H](O)C[C@@]32C)C1=O (stereo partly drawn),14.1% [at 28 µM],
